SmPrx2 inh – inhibitors of Schistosoma mansoni peroxiredoxin 2 | 65,000 tested, 0.07% active | Potency, µM | S. mansoni Prx2 activity coupled to TGR/GSH (TGR is thioredoxin glutathione reductase), NADPH fluorescence loss, qHTS | AID 448
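Purified S. mansoni TGR and Prx2 in pH 7.4 phosphate buffer with EDTA and Tween-20 were preincubated with compounds for 15 min. Further NADPH/GSH was added, then a 2.5 mM H2O2 aliquot initiated turnover, followed kinetically by NADPH fluorescence.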
LT uptake inh – anthrax lethal toxin internalization inhibition; Cells, anthrax lethal toxin internalization, FRET ratio (460/530); Potency, µM (titrated, usually from 40 µM), for inactives: top-dose activity change, negative = inhibition, actives largely listed as inhibitors; 70,000 tested, 0.67% active; note: % is set by controls: 0 for no effect and ±100 for the full control effect; nearly all actives have a fitted effect of over 50% in size
AmpC inh det – AmpC beta-lactamase inhibition, detergent assay; P00811; purified AmpC, nitrocefin hydrolysis with detergent; Potency, µM (series often up to 28.7 µM), inactives show at the top dose activity change, negative = inhibition; 71,000 tested, 0.09% active; AID 584; active = well fitted curve in the direction sought with a large enough effect; inconclusive = small, poorly fitted or top-dose-only effect; note: % is set by controls: 0 for no effect and ±100 for the full control effect
Target sequence (P00811 whole entry, looked up): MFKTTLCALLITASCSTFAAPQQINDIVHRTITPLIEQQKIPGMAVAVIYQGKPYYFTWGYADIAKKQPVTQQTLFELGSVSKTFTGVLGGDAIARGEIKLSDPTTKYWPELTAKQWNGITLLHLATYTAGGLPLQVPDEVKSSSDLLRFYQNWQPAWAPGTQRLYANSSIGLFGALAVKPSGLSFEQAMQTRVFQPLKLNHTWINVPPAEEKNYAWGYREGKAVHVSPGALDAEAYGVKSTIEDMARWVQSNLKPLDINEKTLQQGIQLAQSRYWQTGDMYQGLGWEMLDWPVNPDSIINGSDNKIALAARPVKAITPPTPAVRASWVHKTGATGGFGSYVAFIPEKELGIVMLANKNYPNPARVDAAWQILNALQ
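E. coli AmpC (5.3 nM) in 20 mM phosphate pH 7.0 with 0.01% Triton X-100, preincubated 15 min RT with compound; nitrocefin (2 uL of 800 uM stock) hydrolysis followed by 480 nm absorbance every 20 s over 4 min.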
AmpC nodet inh – blocks E. coli AmpC beta-lactamase in absence of detergent. AID 585. P00811. AmpC nitrocefin hydrolysis, absorbance 480 nm, no detergent. 71,000 tested, 1.8% active. Potency, µM (doses to about 28.7 µM), inactives show top-dose activity change, negative = inhibition; note: % of control where 0% means no effect
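Enzyme, pH 7.0 phosphate. Compound titrations were pre-incubated with AmpC for 15 min at room temperature before nitrocefin (stock 800 uM) addition; product formation was recorded at 480 nm every 20 s for 4 min.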
Active calls of the source: *; u = inconclusive; x = no result given; [ ] = remark or other dose. Only some compounds are listed: those with a hit (about 2.4% of all), similar ones and a draw of the others. Unless noted, calls come from the whole dose curve. Potency is the fitted concentration of half-maximal effect.

SMILES	SmPrx2 inh	LT uptake inh	AmpC inh det	AmpC nodet inh
CCOc1ccc(Cn2nnc(C(=O)Nc3cc(C)cc(C)c3)c2N)cc1	>57	u	9%	4µM*[single pt active]
COc1ccccc1N1CCN(CCCNC(=O)Nc2ccccc2)CC1	>57	x	-3%	18%
O=C(Nc1ncc(Br)s1)C(Cc1ccccc1)n1cccc1 (configuration not stated)	>57	u	3%	13µM*
Cc1csc2nc(CSc3nc4ccccc4o3)c(Br)n12	>57	13µM*	-4%	18%
C=C(C)[C@H]1Cc2c(ccc3c2O[C@H]2COc4cc(OC)c(OC)cc4[C@@H]2C3=O)O1	>57	u	-3%	115%
CCn1c(SCC(=O)c2cc(OC)ccc2OC)nnc1-c1ccncc1	>57	x	-4%	31%
CCN1CCN(C(=O)CSCc2nc(-c3ccc(OC)c(OC)c3)oc2C)CC1	>57	u	11%	4µM*[single pt active]
CCOC(=O)c1c(C)[nH]c2ccc3c(c12)CN1CCc2cc(OC)ccc2[C@@H]1O3	>57	2.5µM*	-3%	22%
COc1ccc(-c2nnc(SCC(=O)Nc3cccc(Cl)c3)o2)cc1	>57	1%	3%	7.9µM*
COc1ccccc1-c1cc(N)n(S(=O)(=O)c2ccc(F)c(C)c2)n1	>57	u	8%	20µM*[single pt active]
CN[C@@H]1[C@H](O)[C@H](NC)[C@@H]2O[C@]3(O)C(=O)C[C@@H](C)O[C@H]3O[C@@H]2[C@H]1O	>57	-7%	-3%	4%
CC(=O)Nc1nc(-c2ccc(Br)s2)cs1	>57	-2%	13%	13µM*
CCOc1ccc(-n2c(Cc3cc(=O)[nH]c(=O)[nH]3)nnc2SCC(=O)OC)cc1	>57	-10%	9%	4µM*[single pt active]
O=C(O)CSCCc1ccccc1	>57	-1%[8 µM]	-5%[5.75 µM]	-3%[5.75 µM]
CC1(C(=O)NCc2cccnc2)CCC(=O)N1CCc1ccccc1 (configuration not stated)	>57	-8%	16%	4µM*[single pt active]
CCNCCC1(CC)C(=O)NC(=O)NC1=O	>57	5%[8 µM]	-2%[5.75 µM]	-6%[5.75 µM]
O=C(Cn1ncc2c(=O)oc3ccccc3c21)N1CCC(N2CCCCC2)CC1	>57	-13%	10%	3.2µM*[single pt active]
N#CC1=C2SCN(c3ccccc3)CN2C(=O)CC1c1cccs1 (configuration not stated)	>57	-13%	-5%	-6%
CCC(c1nnnn1Cc1cccs1)N1CCN(c2nc3ccccc3s2)CC1 (configuration not stated)	>57	10µM*	8%	36%
O=C(O)CCC/C=C\C[C@H]1[C@@H](/C=C\[C@@H](O)C2Cc3ccccc3C2)[C@H](F)C[C@H]1O	>57	6%	0%	14%
Oc1ccccc1-c1cc(-c2ccc3c(c2)OCCO3)n[nH]1	>57	20µM*	12%	-6%
O=C(NCCCN1CCN(c2ccccc2F)CC1)C1CCCN(S(=O)(=O)c2cnc[nH]2)C1 (configuration not stated)	x	-2%	11%	4µM*[single pt active]
CCN1CCN(C(=O)C2CC(c3ccc(F)cc3)=NO2)CC1 (configuration not stated)	>57	-7%	13%	4µM*[single pt active]
COc1ccc(OC)c(C2CC(=O)c3c([nH]c(C(=O)OC(C)C)c3C)C2)c1 (configuration not stated)	>57	u	11%	2.5µM*[single pt active]
C[C@@H](Cc1ccc2c(c1)OC(C(=O)O)(C(=O)O)O2)NC[C@H](O)c1cccc(Cl)c1	>57	-2%	-5%	-4%
SMILES	SmPrx2 inh	LT uptake inh	AmpC inh det	AmpC nodet inh
COc1cccc(C2=NOC(C(=O)Nc3cc(C)nn3-c3ccccc3)C2)c1OC (configuration not stated)	>57	u	11%	4µM*[single pt active]
CCC(C)NC(=O)CC1Oc2ccc(C)cc2NC1=O (configuration not stated)	>57	-3%	13%	4µM*[single pt active]
O=C(NCCN1C(=O)C2C3C=CC(C3)C2C1=O)NCc1ccccc1 (configuration not stated)	>57	-5%	12%	4µM*[single pt active]
COc1ccccc1S(=O)(=O)Cc1ccc(C(=O)N2CCOCC2)o1	>57	-1%	13%	3.2µM*[single pt active]
COc1ccc(-c2oc3cc(OC)c(OC(C)=O)c(OC)c3c(=O)c2OC)cc1OC(C)=O	37*	u	0%	18%
CCCC[N+](=O)[O-]	x	-20%	8%	-1%
CC(C)=C[C@H]1[C@@H](COC(=O)c2cc3c(cc2Cl)OCO3)C1(C)C	>57	-23%[8 µM]	1%[5.75 µM]	-10%[5.75 µM]
Cc1cccc(C2CC(c3ccccc3)Nc3ncnn32)c1 (configuration not stated)	>57	-1%	15%	4µM*[single pt active]
